# Measurements taken from PubChem BioAssay (NCATS).
# Inconclusive results are not listed. Entries that show only a call come without a potency. Active and inactive are the calls of the source. Calls follow the shape of the dose curve; as a rule, active = well fitted cell-killing curve with a large enough effect; inconclusive = small, poorly fitted or top-dose-only effect, or effect the other way; inactive = no such curve, though single readings can be large or run the other way.
# Assay: Quantitative High-Throughput drug screen in 47 multiple myeloma cell lines against the NCATS MIPE library collection: KMS12PE_JCRB cell viability assay (AID 1918972); also: nearly all actives have a fitted effect of over 30% in size
# Conditions: KMS12PE myeloma viability, CellTiter-Glo ATP, 48 h; series mostly up to 45.8 µM
# Source text: PI: Beverly A. Mock Ph.D.
# Laboratory of Cancer Biology and Genetics,
# Center for Cancer Research, National Cancer Institute,
# National Institute of Health, Bethesda, Maryland
# Drug resistance and disease progression are common in multiple myeloma (MM) patients, underscoring the need for new therapeutic combinations. […] We hypothesized that effective combinations would reduce MYC expression and enhance p16 activity. […] These preclinical data identify potentially useful drug combinations for evaluation in drug-resistant MM and reveal potential mechanisms of combined drug sensitivity.
# Described herein is the primary MIPE qHTS used to cherrypick compounds. Validated compounds were then further tested for potential synergistic activiy.
# [1] Peat TJ, Gaikwad SM, Dubois W, Gyabaah-Kessie N, Zhang S, Gorjifard S, Phyo Z, Andres M, Hughitt VK, Simpson RM, Miller MA, Girvin AT, Taylor A, Williams D, D'Antonio N, Zhang Y, Rajagopalan A, Flietner E, Wilson K, Zhang X, Shinn P, Klumpp-Thomas C, McKnight C, Itkin Z, Chen L, Kazandijian D, Zhang J, Michalowski AM, Simmons JK, Keats J, Thomas CJ, Mock BA. Drug combinations identified by high-throughput screening promote cell cycle transition and upregulate Smad pathways in myeloma. Cancer Lett. 2023 Aug 1;568:216284. doi: 10.1016/j.canlet.2023.216284. Epub 2023 Jun 24. PMID: 37356470; PMCID: PMC10408729.
# SEQUENCE No. (e.g., 1, 2, 3, etc.); […] (e.g., Cells, Incubation, Reagent, etc.); VALUE and DESCRIPTION.
# 1; Cells; 5 uL; white, solid bottom 1536-well Greiner assay plate.
# 2; Compounds; 23 nL; Kalypsis pin tool (Wako USA) equipped with a 1536-well pin head to transfer to the assay plates.
# 3; Incubation; 48 hours; 37C incubation.
# 4; Reagent;5uL; CellTiter Glo (Promega).
# 5; Detector; 425V; Luminescence; Viewlux PerkinElmer.
# NOTES (numbers refer to Sequence numbers above)
# 1. The cell-based screening methods employed in this study were like those previously published. Briefly, the corresponding myeloma cell lines were screened in 1,536-well plates with 500 cells, 5-uL per well for inhibition of cell viability (assessed by measuring ATP levels with CellTiterGlo).
# 2. NCATS MIPE 4.0 library of approved and investigational drugs were added using the Kalypsis pin tool. Wells treated with DMSO only for 100% viability and media only wells for 0% viability were used as controls.
# 3. The assay plates were covered and incubated for 48 hours in a 37C, 5% CO2 incubator with controlled humidity.
# 4. After 48 hours, CellTilter-GloTM luminescent substrate mix (Promega) reagent was added to the assay plate and plates we incubated for 5 min at room temperature.
# 5. Signal was measured as median relative luminescence units on a ViewLux (PerkinElmer) multiplate reader.
# [1] Heske CM, Davis MI, Baumgart JT, Wilson K, Gormally MV, Chen L, Zhang X, Ceribelli M, Duveau DY, Guha R, Ferrer M, Arnaldez FI, Ji J, Tran HL, Zhang Y, Mendoza A, Helman LJ, Thomas CJ. Matrix Screen Identifies Synergistic Combination of PARP Inhibitors and Nicotinamide Phosphoribosyltransferase (NAMPT) Inhibitors in Ewing Sarcoma. Clin Cancer Res. 2017 Dec 1;23(23):7301-7311. doi: 10.1158/1078-0432.CCR-17-1121. Epub 2017 Sep 12. PMID: 28899971; PMCID: PMC6636827.
# Potency is read from the fitted curve at half-maximal effect.
row,Compound,Potency
1,O=P(O)(O)C(O)(Cc1cccnc1)P(=O)(O)O,inactive
2,CC(C)C[C@H](NC(=O)[C@H](CCc1ccccc1)NC(=O)CN1CCOCC1)C(=O)N[C@@H](Cc1ccccc1)C(=O)N[C@@H](CC(C)C)C(=O)[C@@]1(C)CO1,0.001 µM (active)
3,Nc1nc(F)nc2c1ncn2[C@@H]1O[C@H](CO)[C@@H](O)[C@@H]1O,0.235 µM (active)
4,Nc1[nH]c(=O)ncc1F,inactive
5,C[C@@H]1C[C@H]2[C@@H]3CCC4=CC(=O)C=C[C@]4(C)[C@@]3(Cl)[C@@H](O)C[C@]2(C)[C@@]1(OC(=O)c1ccco1)C(=O)CCl,4.69 µM (active)
6,CS(=O)(=O)c1ccc([C@@H](O)[C@@H](CO)NC(=O)C(Cl)Cl)cc1,2.35 µM (active)
7,O=C(N[C@H](CO)[C@H](O)c1ccc([N+](=O)[O-])cc1)C(Cl)Cl,inactive
8,COc1ccccc1OCC(O)COC(N)=O (stereo not given),inactive
9,C#CCN[C@@H]1CCc2ccccc21,inactive
10,CCN(CC)CC#CCOC(=O)C(O)(c1ccccc1)C1CCCCC1 (stereo not given),26.4 µM (active)
11,O=C(O)C1CCCN(CCC=C(c2ccccc2)c2ccccc2)C1 (stereo not given),inactive
12,COc1cc(NS(=O)(=O)c2ccc(N)cc2)nc(OC)n1,inactive
13,Oc1c(Cl)cc(Cl)c2cccnc12,14.8 µM (active)
14,CCN(CC)CCn1c(=O)c(Cc2ccc(OC)cc2)nc2ccccc21,inactive
15,COc1cc([C@@H]2c3cc4c(cc3[C@H](O)[C@H]3COC(=O)[C@H]23)OCO4)cc(OC)c1OC,inactive
16,O=NN(CCCl)C(=O)NC1CCCCC1,inactive
17,CC1=CC(=O)c2ccccc2C1=O,inactive
18,CCCc1cc(C(N)=S)ccn1,inactive
19,CCCOc1ccc(C(=O)OCCN(CC)CC)cc1N,inactive
20,CCOC(=O)c1ccc(OC(=O)CCCCCN=C(N)N)cc1,inactive

row,Compound,Potency
1,Cn1nnc2c(C(N)=O)ncn2c1=O,inactive
2,COc1cnc(NS(=O)(=O)c2ccc(N)cc2)nc1,14.8 µM (active)
3,CC(C)C1CCC(C(=O)N[C@H](Cc2ccccc2)C(=O)O)CC1 (stereo not given in full),inactive
4,COc1c(N2CCNC(C)C2)c(F)cc2c(=O)c(C(=O)O)cn(C3CC3)c12 (stereo not given),inactive
5,CC(C)(C#N)c1cc(Cn2cncn2)cc(C(C)(C)C#N)c1,inactive
6,CCOC(=O)[C@H](CCc1ccccc1)N[C@H]1CCc2ccccc2N(CC(=O)O)C1=O,8.33 µM (active)
7,O=c1oc2c(O)c(O)cc3c(=O)oc4c(O)c(O)cc1c4c23,inactive
8,Cc1ccnc2c1NC(=O)c1cccnc1N2C1CC1,inactive
9,CN(CCOc1ccc(CC2SC(=O)NC2=O)cc1)c1ccccn1 (stereo not given),inactive
10,CCC(=O)O[C@]1(C(=O)CCl)[C@@H](C)C[C@H]2[C@@H]3CCC4=CC(=O)C=C[C@]4(C)[C@@]3(F)[C@@H](O)C[C@@]21C,16.6 µM (active)
11,NS(=O)(=O)c1cc2c(cc1Cl)NC(C(Cl)Cl)NS2(=O)=O (stereo not given),inactive
12,CC(=O)CC(c1ccccc1)c1c(O)c2ccccc2oc1=O (stereo not given),inactive
13,Cc1onc(-c2ccccc2Cl)c1C(=O)N[C@@H]1C(=O)N2[C@@H]1SC(C)(C)[C@@H]2C(=O)O,inactive
14,COc1cc2nc(N3CCCN(C)CC3)nc(NC3CCN(Cc4ccccc4)CC3)c2cc1OC,2.35 µM (active)
15,N=C(N)c1ccc(OCCCCCOc2ccc(C(=N)N)cc2)cc1,5.9 µM (active)
16,CCCc1nc(C)c2c(=O)[nH]c(-c3cc(S(=O)(=O)N4CCN(CC)CC4)ccc3OCC)nn12,2.96 µM (active)
17,CCN[C@H]1C[C@H](C)S(=O)(=O)c2sc(S(N)(=O)=O)cc21,inactive
18,COc1ccc2c(c1)c(CC(=O)OCC(=O)O)c(C)n2C(=O)c1ccc(Cl)cc1,inactive
19,CCC(C)(C)c1ccc(CC(C)CN2C[C@@H](C)O[C@@H](C)C2)cc1 (stereo not given in full),inactive
20,Nc1nc(N)nc(-c2cc(Cl)ccc2Cl)n1,inactive
